This assay can be described thus: Vibrio harveyi AI-2 signaling luminescence modulation – JMH597 strain, confirmation (AID 2736). The conditions noted are these: Vibrio harveyi JMH597 AI-2 quorum sensing luminescence, 9 h; at 7.5 µM; hits give high values; luxN and CqsS knockout, AI-2 only.

We go through 33 molecules from PubChem BioAssay AID2736 (Broad Institute, 2010).

The other results are listed elsewhere or left out. Unmarked numbers belong to inactive results. Calls of active or inactive are those of the source.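 The calls were made as follows: active = every replicate shows more than 75% inhibition of signal versus neutral control wells; inconclusive = half to three quarters of replicates exceed 75% inhibition; inactive = fewer than half of replicates exceed 75% inhibition.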

For the molecule `CN(Cc1cnccn1)C(=O)c1cc(COc2cccc(C(F)(F)F)c2)on1`, the inhibition was 97.2% (active).
The result for `Cc1cc(CN(C)C(=O)c2cc(COc3ccc(C)c(C)c3)on2)n[nH]1` reads 97.5% (active); that for `O=S(=O)(Nc1cccc(Oc2ccc(Cl)cc2)n1)c1ccc(F)cc1`, 99.7% (active).
The result for `Cc1ccc(Oc2cnn(-c3ccccc3)c(=O)c2Br)cc1` reads 99.3% (active).
`CCOc1ccc(/C=N/NC(N)=S)cc1`: the inhibition is 94.3% (active).
Then `Cc1ccc(NC(=O)C2CC2c2ccccc2)cc1` (stereo not drawn), with 94.7% (active); and `CC(=O)c1cccc(OCc2cc(C(=O)NC(C)Cc3cccnc3)no2)c1` (stereo not drawn), with 95.5% (active); and `Cc1nn(CC(=O)Nc2ccc(F)cc2)c(=O)c2ccccc12`, with 99% (active).
In the case of `CCOC(=O)c1nn(-c2cccc(C)c2)cc1C(=O)c1ccccc1`, the inhibition is 93.5% (active).
Then `O=C(Cn1cnc2ccccc2c1=O)Nc1cccc(S(=O)(=O)N2CCCCC2)c1`, with 88.6% (active).
Regarding `Cc1ccc(NS(=O)(=O)c2ccc3c(c2)NC(=O)CO3)cc1`, the inhibition was 95% (active).
The result for `Cc1cccc(CSc2ccc(-c3cccs3)nn2)c1` reads 96.9% (active); that for `O=C1COc2ccc(S(=O)(=O)Nc3ccc(OC(F)(F)F)cc3)cc2N1`, 99.2% (active).
Then `Cc1ccsc1C(=O)OCC(=O)c1cc2ccccc2o1`, with 96.8% (active); and `O=C(/C=C/c1ccc2c(c1)OCCO2)c1ccc(O)cc1`, with 95.7% (active).
Turning to `Cc1ccc(Cc2nc(-c3cccc(C)c3)no2)cc1`, the inhibition was 94.6% (active).
The result for `O=C(/C=C/c1ccc2c(c1)OCO2)NCc1ccc(F)cc1` reads 94.2% (active); that for `O=C(CCC(=O)c1cccs1)Nc1nc2ccccc2s1`, 97.8% (active).
Then `Cc1ccccc1NC(=O)CCOc1ccccc1`, with 91.6% (active); and `O=C(COc1ncnc2ccccc12)NC(=O)NCc1ccccc1`, with 96.5% (active); and `COc1cccc(NC(=O)NCc2ccc(F)cc2)c1`, with 95.3% (active).
The result for `COc1ccc(/C(N)=N/OC(=O)Cc2ccccc2)cc1` reads 96% (active).
In the case of `O=C(Nc1ccc(F)c(Cl)c1)C1CCN(S(=O)(=O)c2cccnc2)CC1`, the inhibition was 98.4% (active).
Then `N/C(=N\OC(=O)CCc1ccccc1)c1cccnc1`, with 93.1% (active).
The result for `Cc1ccccc1C(=O)Nc1ccc(N2CCCCCC2)cc1` reads 94.5% (active).
The result for `O=C(COC(=O)C1CCCCC1)Nc1ccc([N+](=O)[O-])cc1` reads 95.3% (active); that for `Cc1cc(C(=O)OCC(=O)Nc2ccc(F)c(F)c2)c(C)o1`, 97.8% (active).
With `COC(=O)c1ccc(SCc2ccccc2)nc1`, the inhibition is 97.3% (active).
Then `CC(C)(C)c1ccc(OC2=CS(=O)(=O)c3ccccc32)cc1`, with 96.6% (active); and `COC(=O)C1CCN(C(=O)c2ccc3oc(Cc4ccc(Cl)cc4)nc3c2)CC1`, with 96.4% (active); and `CC(CNc1ccc([N+](=O)[O-])cc1)NC(=O)c1ccccc1Br` (stereo not drawn), with 8.81%.
Then `O=C(c1cc(-c2cccc(O)c2)on1)N1CCc2ccccc2C1`, with 94.4% (active).
Consider `S=C(NCc1ccc(Cl)cc1)NC1CCCCC1`, for which the inhibition was 95.5% (active).

By inhibition is commonly meant the relative decrease from the control value, in per cent.
